Test results taken from PubChem BioAssay (NCI).
Compounds without any hit were thinned out: in the full panel of roughly 83,000, 20% have a hit.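 Method: cells in 96-well plates; compound added at one concentration; 48 h incubation; percent growth measured; values under 10 scored active.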 Active and inactive are the calls of the source.

Legend:
Test in all cases: NCI-60 one-dose screen, 48 h (100 = growth as untreated, 0 = no growth, -100 = all killed)
Conditions in all cases: 10 µM unless noted
SK-MEL-2 melanoma = tested on: SK-MEL-2 melanoma
EKVX NSCLC = tested on: EKVX NSCLC
SN12C renal = tested on: SN12C renal
UO-31 renal = tested on: UO-31 renal
TK-10 renal = tested on: TK-10 renal
ACHN renal = tested on: ACHN renal
CAKI-1 renal = tested on: CAKI-1 renal
A498 renal = tested on: A498 renal
MOLT-4 leukemia = tested on: MOLT-4 leukemia

Measured: growth

NC(=N\N=C/c1ccccc1[N+](=O)[O-])/C(N)=N\N=C/c1ccccc1[N+](=O)[O-]
inactive: SK-MEL-2 melanoma 98.4% | EKVX NSCLC 98.5% | SN12C renal 108% | UO-31 renal 116% | TK-10 renal 99.6% | ACHN renal 109% | CAKI-1 renal 95.2% | A498 renal 85.9% | MOLT-4 leukemia 113%

CCN(CC)CCn1nc2c3c(cccc3c1=O)-c1ccccc1-2
active: UO-31 renal 6.26% | ACHN renal -41.7% | MOLT-4 leukemia 4.13%
inactive: SK-MEL-2 melanoma 32.8% | EKVX NSCLC 40.7% | SN12C renal 15.5% | TK-10 renal 26.4% | CAKI-1 renal 18.1% | A498 renal 24.3%

CC1O[C@@H](OC2[C@H](OC(=O)/C=C/c3ccc(O)c(O)c3)C(COC3O[C@H](C)C(O)C(O)[C@@H]3O)O[C@@H](OCCc3ccc(O)c(O)c3)[C@H]2O)[C@@H](O)C(O)[C@H]1O (some centres undefined)
inactive: SK-MEL-2 melanoma 99.6% | EKVX NSCLC 91.2% | SN12C renal 106% | UO-31 renal 89.9% | TK-10 renal 100% | ACHN renal 103% | CAKI-1 renal 97.3% | A498 renal 107% | MOLT-4 leukemia 99.1%

N#Cc1c(-c2cccc(Cl)c2)cc(-c2cccc(Cl)c2)[nH]c1=O
inactive: SK-MEL-2 melanoma 67% | EKVX NSCLC 89% | SN12C renal 82.8% | UO-31 renal 74% | TK-10 renal 96.7% | ACHN renal 93.4% | CAKI-1 renal 63.6% | A498 renal 47% | MOLT-4 leukemia 54.1%

CCCCCCCCn1ccc2cc(NC(=O)Cn3cc(CN4CCCC4)nn3)ccc21
active: UO-31 renal 6.9% | CAKI-1 renal 8.76%
inactive: SK-MEL-2 melanoma 68.6% | EKVX NSCLC 88.8% | SN12C renal 44.4% | TK-10 renal 89.9% | ACHN renal 89.4% | A498 renal 87.2% | MOLT-4 leukemia 32.8%

COc1cc2c(cc1-c1c(C)noc1C)ncc1nc(C3CCC(F)(F)CC3)n(C3CCC(OC(F)F)CC3)c12 (centres undefined)
inactive: SK-MEL-2 melanoma 46% | EKVX NSCLC 53.9% | SN12C renal 76.6% | UO-31 renal 18.2% | TK-10 renal 41.3% | ACHN renal 66.2% | CAKI-1 renal 52.1% | A498 renal 61.2% | MOLT-4 leukemia 59.7%

COc1ccc(/C=c2\nc3n(-c4ccccc4)c4nc5c6c(sc5c(=N)n4n-3c2=O)CCCC6)cc1
inactive: SK-MEL-2 melanoma 99.4% | EKVX NSCLC 67% | SN12C renal 86.4% | UO-31 renal 49.5% | TK-10 renal 124% | ACHN renal 75.1% | CAKI-1 renal 72.9% | A498 renal 58.9% | MOLT-4 leukemia 56.3%

C=C1C(=O)O[C@H]2[C@H]1CC/C(COC(=O)C(=O)c1c[nH]c3ccc(OC)cc13)=C\CC[C@@]1(C)O[C@@H]21
active: SK-MEL-2 melanoma -60.9% | EKVX NSCLC -4.43% | SN12C renal -48.5% | UO-31 renal -96.3% | TK-10 renal -56.7% | ACHN renal -67.1% | CAKI-1 renal -56.9% | A498 renal -98.7% | MOLT-4 leukemia -28.2%

CC(=O)c1ccc(NCC(=O)Nc2ccccn2)cc1
inactive: SK-MEL-2 melanoma 105% | EKVX NSCLC 101% | SN12C renal 106% | UO-31 renal 86.4% | TK-10 renal 146% | ACHN renal 103% | CAKI-1 renal 87.9% | A498 renal 104% | MOLT-4 leukemia 100%

COc1ccc(CN2C(=O)C(Cl)=C(Nc3cccc(C(F)(F)F)c3)C2=O)cc1
inactive: SK-MEL-2 melanoma 81.7% | EKVX NSCLC 63.4% | SN12C renal 72.8% | UO-31 renal 28.5% | TK-10 renal 88.2% | ACHN renal 52.5% | CAKI-1 renal 37.4% | A498 renal 57.6% | MOLT-4 leukemia 11.9%

O=Cc1c[nH]c2ccc(-c3csc4ccccc34)cc12
inactive: SK-MEL-2 melanoma 110% | EKVX NSCLC 55.9% | SN12C renal 75.2% | UO-31 renal 42.9% | TK-10 renal 60.6% | ACHN renal 63.7% | CAKI-1 renal 39.7% | A498 renal 43.5% | MOLT-4 leukemia 15.7%

c1ccc2c(c1)nc(CN1CCOCC1)n1cc(N3CCCC3)nc21
inactive: SK-MEL-2 melanoma 106% | EKVX NSCLC 87.2% | SN12C renal 97.7% | UO-31 renal 75.1% | TK-10 renal 114% | ACHN renal 104% | CAKI-1 renal 99.5% | A498 renal 98.7% | MOLT-4 leukemia 99%

COc1ccc(-c2cc(-c3ccc(Nc4nc(Nc5ccc(Cl)cc5)nc(Nc5ccc(Cl)cc5)n4)cc3)nc(N)c2C#N)cc1
active: EKVX NSCLC -27.1% | UO-31 renal -46.7% | TK-10 renal -67.3% | ACHN renal -59.5%
inactive: SK-MEL-2 melanoma 13.1% | SN12C renal 58.3% | CAKI-1 renal 44.2% | A498 renal 65.7% | MOLT-4 leukemia 15.9%

C=CCOC1=CC(=O)c2ccccc2C1=O
inactive: SK-MEL-2 melanoma 60.5% | EKVX NSCLC 116% | SN12C renal 82.9% | UO-31 renal 74.2% | TK-10 renal 113% | ACHN renal 83% | CAKI-1 renal 101% | A498 renal 74.6% | MOLT-4 leukemia 65.8%

CC(C)=C[C@@H]1c2c(c3ccccc3n(C)c2=O)O[C@H]2c3c(c4ccccc4n(C)c3=O)OC(C)(C)[C@@H]12
inactive: SK-MEL-2 melanoma 66.4% | EKVX NSCLC 90.9% | SN12C renal 115% | UO-31 renal 63.1% | TK-10 renal 123% | ACHN renal 70.4% | CAKI-1 renal 87.7% | A498 renal 102% | MOLT-4 leukemia 39.5%

CC1(C)OC2C(CO[Si](C)(C)C(C)(C)C)OC(n3c(I)c(C#C[Si](C)(C)C)c(=O)[nH]c3=O)C2O1 (centres undefined)
active: CAKI-1 renal -8.73%
inactive: SK-MEL-2 melanoma 82.1% | EKVX NSCLC 109% | SN12C renal 85.7% | UO-31 renal 86.6% | TK-10 renal 109% | ACHN renal 107% | A498 renal 102% | MOLT-4 leukemia 13.4%

COCN1CCC2N(COC)CCC3N(COC)CCC1N23 (centres undefined)
inactive: SK-MEL-2 melanoma 107% | EKVX NSCLC 108% | SN12C renal 89.6% | UO-31 renal 107% | TK-10 renal 113% | ACHN renal 108% | CAKI-1 renal 102% | A498 renal 113% | MOLT-4 leukemia 111%

N#C/C(=C/C=C/c1cccc(Cl)c1)S(=O)c1ccccc1 (centres undefined)
active: SK-MEL-2 melanoma -12.3% | EKVX NSCLC -56.3% | SN12C renal -55.4% | UO-31 renal -65.6% | TK-10 renal -82.5% | ACHN renal -82.6% | CAKI-1 renal -68.2% | A498 renal -69.9% | MOLT-4 leukemia -0.839%

Cn1c(-c2c(N)n(Cc3cccnc3)c3nc(C#N)c(C#N)nc23)nc2ccccc21
inactive: SK-MEL-2 melanoma 107% | EKVX NSCLC 87.1% | SN12C renal 106% | UO-31 renal 31.5% | TK-10 renal 55.5% | ACHN renal 85.8% | CAKI-1 renal 92.1% | A498 renal 98.9% | MOLT-4 leukemia 74.1%

Cc1cc(C)c2c(-c3nnc(N)s3)cc(=O)oc2c1
inactive: SK-MEL-2 melanoma 114% | EKVX NSCLC 97.2% | SN12C renal 99.3% | UO-31 renal 88% | TK-10 renal 108% | ACHN renal 105% | CAKI-1 renal 89.3% | A498 renal 79.9% | MOLT-4 leukemia 106%

COc1cc2c(cc1-c1c(C)noc1C)ncc1nc(C3CCCCC3)n(C3CCC(OC(F)F)CC3)c12 (centres undefined)
active: SK-MEL-2 melanoma 6.6% | UO-31 renal 8.28%
inactive: EKVX NSCLC 41.1% | SN12C renal 52.7% | TK-10 renal 24.1% | ACHN renal 37.4% | CAKI-1 renal 42.7% | A498 renal 28.3% | MOLT-4 leukemia 18.4%

NC(=N\N=C/c1cccc([N+](=O)[O-])c1)/C(N)=N\N=C/c1cccc([N+](=O)[O-])c1
inactive: SK-MEL-2 melanoma 75% | EKVX NSCLC 79.5% | SN12C renal 86.8% | UO-31 renal 107% | TK-10 renal 27.6% | ACHN renal 94% | CAKI-1 renal 53.8% | A498 renal 61.5% | MOLT-4 leukemia 86%

COC1=C(OC)C(=O)C(OC)=C(OC)C1=O
inactive: SK-MEL-2 melanoma 118% | EKVX NSCLC 102% | SN12C renal 94.9% | UO-31 renal 81.2% | TK-10 renal 124% | ACHN renal 118% | CAKI-1 renal 98.9% | A498 renal 77.2%
active: MOLT-4 leukemia -24.5%

COCCN(C(=O)c1ccc(F)cc1F)c1c(N)n(Cc2ccccc2)c(=O)[nH]c1=O
inactive: SK-MEL-2 melanoma 98.7% | EKVX NSCLC 109% | SN12C renal 108% | UO-31 renal 83.4% | TK-10 renal 119% | ACHN renal 103% | CAKI-1 renal 106% | A498 renal 100% | MOLT-4 leukemia 98.1%

O=C1C=C[C@]2(C[C@@H](c3cccc(C(F)(F)F)c3)O[C@@H](c3cccc(C(F)(F)F)c3)O2)O1
inactive: EKVX NSCLC 80.9% | CAKI-1 renal 32.8% | A498 renal 31%
active: SK-MEL-2 melanoma -26.7% | SN12C renal 0.629% | UO-31 renal -77.3% | TK-10 renal -85.5% | ACHN renal -49.4% | MOLT-4 leukemia 3.17%

N/C(=N\c1nc2ccccc2s1)NC(=O)Nc1cccc(Cl)c1
inactive: SK-MEL-2 melanoma 28.9% | EKVX NSCLC 49.7% | SN12C renal 40.9% | UO-31 renal 46.8% | TK-10 renal 69.2% | ACHN renal 44.7% | CAKI-1 renal 23.9% | A498 renal 10.7% | MOLT-4 leukemia 31.1%
